Gli-Sufu block: Gli-Sufu pathway antagonists, primary screen, luciferase luminescence, Sufu-KO-LIGHT cells, uHTS | Sufu-KO-LIGHT fibroblasts, Gli luciferase reporter luminescence | inhibition, % at 5 µM | actives 0.74% (n = 340,000);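 active means inhibition above about 55%, limit read from the data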;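 further: 0% = DMSO-treated cells and 100% = wells with medium but no cells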
697 NFkB inh: inhibitors of PMA/ionomycin-induced NF-kB reporter, 697 cells, primary screen, B-cell NF-kB inhibitor project, cell-based, luminescence, uHTS. actives 0.33% (n = 330,000). inhibition, % at 4 µM. AID 435022, 2010. 697 B-cell NF-kB luciferase reporter, 16 h; in the data active means inhibition above about 35%
Cardio protect: cardioprotection against H2O2-induced cell death, primary screen, uHTS, H9c2 cells, ATPLite luminescence; actives 0.63% (n = 360,000); H9c2 cardiomyocytes, H2O2 injury protection, 2 h; AID 588492, 2011; protection from H2O2 cell death, % at 20 µM;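 active means compounds giving at least 50% protection of heart cells from peroxide-induced death in the single-dose screen, raw or plate-pattern-corrected value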;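 further: 0% = DMSO wells with peroxide and 100% = DMSO wells without peroxide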
COUP-TFII inh: NR2F2 transcriptional activity inhibitors, primary screen, cell-based, luciferase reporter, HEK293T, luminescence; HEK293T NGFI-A luciferase reporter; inhibition, % at 8.6 µM; actives 0.7% (n = 370,000); AID 686940, 2013;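 active means inhibition above a per-plate cutoff, mean inhibition of test wells between control levels plus 3 SD, cut at about 38% in these data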;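 further: cells cotransfected with COUP-TFII expression vector driving the NGFI-A reporter; 0% = median of COUP-TF2 test wells and 100% = reporter-only cells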
Target sequence (P24468 whole entry, looked up): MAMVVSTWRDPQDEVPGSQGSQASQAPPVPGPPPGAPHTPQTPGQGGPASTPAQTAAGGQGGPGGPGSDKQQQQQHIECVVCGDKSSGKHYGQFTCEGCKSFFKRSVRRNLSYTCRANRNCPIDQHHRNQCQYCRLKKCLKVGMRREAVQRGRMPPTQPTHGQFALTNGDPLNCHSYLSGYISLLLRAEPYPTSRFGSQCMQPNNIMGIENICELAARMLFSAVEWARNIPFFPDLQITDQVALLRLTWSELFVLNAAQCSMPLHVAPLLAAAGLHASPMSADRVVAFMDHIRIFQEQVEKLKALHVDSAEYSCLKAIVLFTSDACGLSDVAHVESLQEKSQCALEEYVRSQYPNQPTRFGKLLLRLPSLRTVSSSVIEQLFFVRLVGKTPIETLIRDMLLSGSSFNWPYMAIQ
Jurkat NFkB inh: inhibitors of induced NF-kB luciferase reporter, primary screen, TCR NF-kB activation inhibitor project, cell-based, luminescence, uHTS; actives 0.53% (n = 330,000); inhibition, % at 4 µM; Jurkat, PMA/ionomycin-induced NF-kB luciferase reporter; AID 435003, 2010; in the data active means inhibition above about 50%
H9c2 TAG inh: inhibitors of triacylglycerol accumulation, primary screen, cell-based, uHTS, fluorescence, H9c2; inhibition, % at 12.5 µM; H9c2 cells, Nile Red lipid (TAG) fluorescence; cells loaded with 200 µM oleic acid; actives 0.66% (n = 230,000);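 active means pattern-corrected inhibition of lipid staining of at least 50% with the nuclear-stain viability signal not falling by more than 50%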;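 further: 0% = DMSO wells and 100% = triacsin C control wells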
697 NFkB conf: PMA/ionomycin-induced NF-kB reporter inhibitors, 697 retest, confirmation, B-cell NF-kB inhibitor project, cell-based, luminescence, single concentration | shares compounds with 697 NFkB inh | 697 B-cell NF-kB luciferase, 16 h | inhibition, % at 4 µM | AID 449746, 2010 | actives 35% (n = 2,000); in the data active means inhibition mostly above about 28%, no sharp cut-off; inactive means mostly below about 22%
Gli antag conf: Gli-SUFU pathway antagonists, confirmation, single concentration, luciferase luminescence, Sufu-KO-LIGHT cells; shares compounds with Gli-Sufu block; inhibition, % at 5 µM; Gli luciferase reporter; actives 40% (n = 2,500);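 active means mean inhibition at 5 µM reaching about 45%, limit read from the data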;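 further: plate controls were DMSO-treated cells for no effect and wells lacking cells for full effect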
Gli cytotox: cytotoxicity in Sufu-KO-LIGHT cells, confirmation, cytotoxicity control for Gli-SUFU antagonist project, cell-based, ATP luminescence, single concentration. shares compounds with Gli-Sufu block. cytotoxicity, % at 5 µM. actives 32% (n = 2,500);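 active means mean cytotoxicity at 5 µM above about 25%, limit read from the data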;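 further: cells exposed to compound overnight for roughly 16 to 18 hours; plate controls were DMSO wells with cells for no effect and medium without cells for full effect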
Wnt3a counter: Wnt3a reporter signal inhibition, confirmation, counter-screen for Gli-SUFU antagonist project, Wnt-LIGHT cells, luminescence, single concentration; shares compounds with Gli-Sufu block; Wnt3a-driven luciferase reporter; inhibition, % at 6.25 µM; actives 20% (n = 2,500);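 active means mean inhibition above about 25%, limit read from the data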
VP16 Luc counter: Gal4-VP16 luciferase reporter inhibitors, counter-screen for COUP-TFII antagonist project, cell-based, luminescence, HEK293. shares compounds with COUP-TFII inh. inhibition, % at 8.5 µM. actives 25% (n = 2,500); in the data active means inhibition above about 13%
COUP-TFII conf: NR2F2 transcriptional activity inhibitors, confirmation, cell-based, luciferase reporter, HEK293, triplicate. shares compounds with COUP-TFII inh. HEK293 NGFI-A luciferase reporter, luminescence. inhibition, % at 8.5 µM. actives 45% (n = 2,500). AID 687008, 2013;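 active means mean inhibition over three repeats above a set limit taken from the earlier primary screen, cut at about 38% in these data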;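 further: 100% = cells given the luciferase reporter alone without the COUP-TF2 vector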
Starred values were filed as active, the others as inactive; i = inactive; x = not tested or not shown. The list is not random: actives were taken first. Their share in the collection is about 2.6%.

SMILES | Gli-Sufu block | 697 NFkB inh | Cardio protect | COUP-TFII inh | Jurkat NFkB inh | H9c2 TAG inh | 697 NFkB conf | VP16 Luc counter | COUP-TFII conf | others
CN1CCCN(C(=O)C2CCC(C(=O)N3CCCN(C)CC3)CC2)CC1 (stereo not drawn) | 50 | -16 | 1 | 3 | -16 | -9 | x | x | x | Gli antag conf=8;Gli cytotox=-11;Wnt3a counter=13
COc1cc(OC)c2c(-c3cccc(-c4ccc(OC)c(F)c4)c3)cc(=O)oc2c1 | 60* | -347 | -4 | -77 | x | -10 | -258 | x | x | Gli antag conf=59*;Gli cytotox=60*;Wnt3a counter=-7
CCOC(=O)c1sc(NC(=O)Nc2ccccc2F)nc1C | 51 | -443 | -20 | 7 | -140 | x | -439 | x | x | Gli antag conf=41;Gli cytotox=49*;Wnt3a counter=85*
O=C(Nc1nc(-c2ccccc2)cs1)c1ccccc1NS(=O)(=O)c1ccc(F)cc1 | 53 | 47* | -18 | 55* | 13 | -1 | 52* | -4 | 32
COC(=O)[C@@]12CCCCC3=C1N(CCC3)C(=O)[C@H]2CC(=O)NCc1cccc(C(F)(F)F)c1 | x | x | x | 12 | x | x | x | x | x
Cc1ccc(/C=C2\SC(=S)N(CCC(=O)NNC(=O)c3cccc(O)c3)C2=O)cc1 | 3 | 40* | -15 | -6 | 6 | x | 12 | x | x
C=CCN1C(=O)/C(=C2/Sc3ccccc3N2C)SC1=Nc1c(C)n[nH]c1C | 6 | -6 | 2 | x | 0 | x | x | x | x
COC(CNC(=O)[C@H](Cc1ccccc1)NC1(C(=O)NC2CCCCC2)CCCC1)OC | x | x | x | 14 | x | x | x | x | x
COCCn1c(C)c(C)c2c(NCCc3ccccc3)ncnc21 | 25 | -281 | -2 | 47* | -77 | x | -29 | 10 | 64*
CCOC(=O)C1=C(C(=O)OCC)C2N(Cc3ccccc3)c3ccccc3[C@@]23C[C@@H](C(=O)OC)N(S(=O)(=O)c2ccc(C(F)(F)F)cc2)C3=N1 (stereo partly drawn) | x | x | x | 2 | x | x | x | x | x
Cc1cccc(OCCC(=O)Nc2ccc(C)c(S(=O)(=O)N3CCOCC3)c2)c1 | 2 | -7 | -6 | 5 | -4 | -9 | x | x | x
CCC(C)NC(=O)c1c(N)n(/N=C/c2ccccn2)c2nc3ccccc3nc12 (stereo not drawn) | 34 | 52* | -15 | 5 | 3 | x | 44* | x | x
Cc1c(C)n(Cc2ccc(-c3ccccc3C(=O)O)cc2)c2ccc(C(=O)N[C@@H](C)c3ccc(Br)cc3)cc12 | x | x | x | 5 | x | x | x | x | x
Cc1c(CCC(=O)O)c(=O)oc2cc3oc4c(c3cc12)CCCC4 | 18 | 40* | 0 | 42* | 1 | 14 | 35* | 59* | 50*
O=C(Cc1nnc(NC(=O)c2ccccc2)s1)N/N=C/c1ccc(O)cc1 | 53 | -7 | 6 | -15 | 6 | 4 | x | x | x | Gli antag conf=10;Gli cytotox=19;Wnt3a counter=-36
Cc1c(NC(=S)NC(NC(=O)C(C)(C)C)C(Cl)(Cl)Cl)c(=O)n(-c2ccccc2)n1C (stereo not drawn) | 51 | 2 | 19 | 8 | -9 | x | x | x | x | Gli antag conf=25;Gli cytotox=1;Wnt3a counter=6
CCOC(=O)c1c(C)[nH]c(C(=O)C(C)Sc2ccc(Cl)cc2)c1C (stereo not drawn) | 11 | -2 | -34 | -19 | 5 | x | x | x | x
Cc1ccc(Nc2nc(N3CCOCC3)nc(N3CCOCC3)n2)cc1C | 57* | 55* | -2 | 9 | 32 | x | 47* | x | x | Gli antag conf=50*;Gli cytotox=41*;Wnt3a counter=-51
CCN(CC)c1ccc(CNc2nc3ccccc3n2CCN2CCOCC2)cc1 | 52 | -27 | -15 | 15 | 0 | 0 | x | x | x | Gli antag conf=31;Gli cytotox=24;Wnt3a counter=-39
O=C(NCc1ccc(F)c(F)c1)C1CCCN(c2nc3ccccc3o2)C1 (stereo not drawn) | x | x | x | 10 | x | x | x | x | x
Oc1ccc(Oc2ccc3c(C(F)(F)F)cc(C(F)(F)F)nc3n2)cc1 | 8 | 46* | -12 | 49* | 13 | -49 | 22 | -12 | 37*
Cc1ccc(-n2c(-c3ccccc3)c[n+]3c2CCc2ccccc2-3)c(C)c1 | 87* | 49* | -22 | 64* | 33 | 3 | 28* | 17* | 57*
CCC(CO)Oc1cc(NCc2ccccc2O)c2ncn(C(C)C)c2c1 (stereo not drawn) | -9 | 45* | 10 | 43* | -9 | -20 | 46* | -10 | 40*
CCOc1ccc(-c2c[n+]3c(n2-c2ccccc2)CCCCC3)cc1 | 88* | 60* | -6 | 56* | 47 | -13 | 54* | 6 | 44* | Gli antag conf=88*;Gli cytotox=39*;Wnt3a counter=21
Cc1cc(C)cc(NC(=O)C2CCN(S(=O)(=O)c3ccc4c(c3)NC(=O)C(C)S4)CC2)c1 (stereo not drawn) | 5 | -1 | 4 | 11 | 17 | x | x | x | x
SMILES | Gli-Sufu block | 697 NFkB inh | Cardio protect | COUP-TFII inh | Jurkat NFkB inh | H9c2 TAG inh | 697 NFkB conf | VP16 Luc counter | COUP-TFII conf | others
CC1CCCC(C)N1CCCNC(=O)CCn1c(=O)c2cccn2c2cccnc21 (stereo not drawn) | 6 | -10 | 10 | 0 | -8 | x | x | x | x
Cc1ccc(C(=O)C[n+]2cc(-c3ccc(C)cc3)n3c2CCCCC3)cc1 | 88* | 80* | -11 | 46* | 46 | x | 54* | 9 | 37
O=C(Cc1n[nH]c(=O)c2ccccc12)OCc1c(Cl)cccc1Cl | -1 | i | 8 | 0 | -31 | 2 | i | x | x
CCOc1ccc(N=C(NN)c2ccc3ccccc3n2)cc1 | 64* | -252 | -5 | 40* | 13 | x | -43 | -41 | -14 | Gli antag conf=73*;Gli cytotox=14;Wnt3a counter=81*
O=C(Nc1ccc(NC(=O)c2cc3ccccc3o2)cc1)c1ccc2c(c1)OCCO2 | 52 | 72* | -3 | -2 | 9 | 19 | 59* | x | x | Gli antag conf=61*;Gli cytotox=2;Wnt3a counter=88*
CCOC(=O)C1CCN(c2cc3c(cc2NC(=O)c2cc(OC)ccc2Br)n(C)c(=O)n3C)CC1 | 51 | -11 | 39 | 9 | -7 | x | x | x | x | Gli antag conf=17;Gli cytotox=16;Wnt3a counter=2
CCn1c2ccccc2c2cc(C=NNC(=O)CSc3nc4ccccc4c(=O)n3-c3ccccc3)ccc21 | x | x | x | -7 | x | x | x | x | x
COc1ccc(OC)c(S(=O)(=O)N2CCCCC2C(=O)N2CCN(c3ccccc3F)CC2)c1 (stereo not drawn) | x | x | x | -4 | x | x | x | x | x

Compound activity (PubChem BioAssay)
